Screens deposited in PubChem BioAssay by several laboratories.
Rin1 Abl inh: inhibitors of Rin1-Abl protein binding, primary screen, biochemical, TR-FRET; inhibition, % at 7.35 µM; 360,000 tested, 0.4% active; Tyrosine-protein kinase ABL1 (Homo sapiens) + Ras and Rab interactor 1 (Homo sapiens), …; AID 588664, 2011; in the data active means inhibition above about 5%, passing the limit was not always enough
Neddylation inh: inhibitors of cullin neddylation, primary screen, biochemical, TR-FRET, uHTS, NAE and Ubc12; inhibition, % at 25 µM; NEDD8-conjugating enzyme Ubc12 (Homo sapiens) + NEDD8-activating enzyme E1 regulatory …; 360,000 tested, 0.58% active; in the data active means inhibition above about 36%
SUMO1 PPI mod: modulators of SUMO1 protein-protein interactions, primary screen, biochemical, uHTS; SUMO1 binding to a labelled peptide, TR-FRET, 1 h; AID 602429, 2012; 360,000 tested, 0.33% active; Small ubiquitin-related modifier 1 (Homo sapiens), P63165; inhibition, % at 20 µM; in the data active means inhibition above about 37%
Target sequence (P63165 whole entry, looked up): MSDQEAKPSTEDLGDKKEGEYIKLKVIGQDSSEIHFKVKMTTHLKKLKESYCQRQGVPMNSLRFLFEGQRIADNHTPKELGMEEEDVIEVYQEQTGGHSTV
ATG4B inhibitor: ATG4B protease inhibitors, primary screen, biochemical, fluorescence, uHTS | 340,000 tested, 0.51% active | ATG4B cleavage of LC3-PLA2, NBD-HPC fluorescence, 1 h | inhibition, % at 8.33 µM | AID 504462, 2011 | Cysteine protease ATG4B (Homo sapiens), Q9Y4P1; in the data active means inhibition above about 40%
ATG4B conf: ATG4B protease inhibitors, retest, confirmation, biochemical, fluorescence, single concentration. AID 504757, 2011. 320 tested, 92% active. ATG4B protease fluorescent substrate cleavage assay. inhibition, % at 8.33 µM. shares compounds with ATG4B inhibitor; in the data active means inhibition above about 39%
PLA2 counter: PLA2 enzyme inhibition, counter-screen for ATG4B inhibitor project, biochemical, single concentration, uHTS hits; shares compounds with ATG4B inhibitor; purified PLA2, NBD-C6-HPC fluorescence, 45 min; inhibition, % at 8.33 µM; 1,600 tested, 66% active; AID 588402, 2011; in the data active means inhibition above about 50%
Target sequence (P04054 whole entry, looked up): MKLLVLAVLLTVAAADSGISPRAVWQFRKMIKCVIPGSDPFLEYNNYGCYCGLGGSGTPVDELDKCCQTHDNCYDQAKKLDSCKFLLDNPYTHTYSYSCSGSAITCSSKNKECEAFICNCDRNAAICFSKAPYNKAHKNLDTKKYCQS
Active calls of the source: *; nt = no result shown. The list is not random: actives were taken first. Their share in the collection is about 1.7%.

SMILES	Rin1 Abl inh	Neddylation inh	SUMO1 PPI mod	ATG4B inhibitor	PLA2 counter	others
CC(=O)c1cccc(NC(=O)c2ccc(-c3c(C)noc3C)c3ccoc23)c1	-1.9	0.9	10.3	nt	nt
Cc1noc(/C=C/c2ccco2)c1S(=O)(=O)N1CCC(C(=O)NC(C)c2ccccc2)CC1 (centres undefined)	-15.5	6.4	-13.3	-2.1	nt
CN(C)Cc1ncccc1Oc1nc2cc(-c3cccc(Cl)c3)sc2c(=O)n1C	-1.1	-63.5	-30.0	nt	nt
COC(=O)C1=C[C@@H](C(=O)OC)[C@@H]2C3=C(C(=O)[C@]2(C)NC(=O)c2ccccc2)[C@H](C)n2c(=O)n(-c4ccccc4)c(=O)n2[C@@H]3C1	4.1	1.1	-2.1	-10.7	nt
COCC(=O)N(C)C[C@@H]1Oc2ncc(Br)cc2C(=O)N([C@@H](C)CO)C[C@H]1C	3.1	9.9	-0.3	nt	nt
O=C(NCc1ccccc1)C(CCc1ccccc1)n1c(=O)c(-c2ccccc2)nc2ccccc21 (centres undefined)	nt	30.4	2.3	nt	nt
O=C(Oc1c(-c2ccccc2)c(=O)n2c3c(cccc13)CC2)c1ccc(Cl)cc1	1.8	-34.0	3.8	62.2*	67.0*
Cc1csc(SCC(=O)Nc2nc3ccccc3s2)n1	-0.1	-1.7	-0.7	-5.3	nt
CC(=O)NCCc1nc2cc(NS(=O)(=O)c3ccc(Cl)cc3)ccc2n1C	-0.6	4.2	1.8	1.1	nt
Cc1c(C(=O)O)cccc1-c1ccc(/C=N/Nc2ccc(Br)cc2)o1	2.4	nt	10.4	48.1*	25.3
O=c1cc(-c2ccccc2Cl)oc2c(NS(=O)(=O)c3ccccc3C(F)(F)F)ccc(O)c12	3.2	-5.0	-0.5	41.8*	53.1*
CCN(CC)C(=O)C1=C(C)N(Cc2ccc(F)cc2)C(=O)C(CC(=O)NCCN2CCOCC2)C1 (centres undefined)	-0.6	5.8	1.8	nt	nt
Cc1nc(NC(=O)CSc2cc(C)c3ccccc3n2)c(Cl)cc1Cl	-11.8	-260.5	-47.4	40.7*	13.5
Cc1c(C(=O)NCc2ccc(F)cc2)sc(=O)n1Cc1ccccc1F	-2.4	6.7	-0.4	nt	nt
CCC(=O)OCOc1ccc(/C=C2/CCC(CN(C)C)C2=O)cc1 (centres undefined)	3.4	-9.5	-22.1	1.8	nt
CCOC(=O)C1=C(C)N=c2s/c(=C/c3cccc([N+](=O)[O-])c3O)c(=O)n2C1c1ccccc1 (centres undefined)	2.3	-24.7	0.6	57.6*	27.3
O=C(C(=O)N1CCN(c2ccncc2)CC1)c1cccc(Br)c1	nt	-5.5	-17.6	nt	nt
O=C(O)c1cc(N/N=C/c2cccc3ccccc23)ccc1Cl	0.8	-0.2	7.4	13.7	nt
Cc1cccc(N2NC(=O)/C(=C/c3ccc(-c4ccc(Cl)c(C(=O)O)c4)o3)C2=O)c1	1.4	14.1	29.8	-0.3	nt
O=C(Nc1nc(-c2cccs2)c(-c2cccs2)s1)C1CCCC1	1.0	-118.3	-8.9	50.0*	60.2*
CCOc1ccc(C(=O)Nc2cc(C)c3c(=O)oc4ccccc4c3n2)cc1	-0.4	-482.8	-45.2	-0.2	nt
COc1ccc(CNCCCn2cnc3c(SC)ncnc32)cc1	1.8	0.8	3.0	nt	nt
Oc1ccc2ccccc2c1/C=N/Nc1nnc(-c2ncc[nH]2)c2ccccc12	4.3	-4.3	-2.0	48.0*	39.5	ATG4B conf=49.1*
O=C(NNC(=O)c1cc(Br)ccc1Cl)c1csc(N2CCOCC2)n1	3.1	-3.2	0.0	-2.6	nt
CCN1CCN(S(=O)(=O)c2ccc(C(=O)Nc3sc4c(c3C(N)=O)CCN(CC)C4)cc2)CC1	-6.5	-10.7	-24.6	-10.4	nt
SMILES	Rin1 Abl inh	Neddylation inh	SUMO1 PPI mod	ATG4B inhibitor	PLA2 counter	others
COc1cccc(Cn2c(C(C)n3c(C)nc4ccccc43)nc3ccccc32)c1 (centres undefined)	nt	-5.8	0.3	nt	nt
COc1ccc(NS(=O)(=O)c2cccc(C(=O)N/N=C/c3ccc4c(c3)OCCO4)c2)cc1	4.5	23.3	4.2	-5.9	nt
O=C(c1cccnc1)n1nc(NCc2ccccc2)nc1NCc1ccccc1	-3.3	-9.5	-0.5	41.8*	30.9
Cc1ccc(C(=O)NC(=S)Nc2ccccc2N2CCCC2)cc1[N+](=O)[O-]	0.2	6.6	4.7	42.0*	20.6
CCNC(=O)C1(C)CCCN(Cc2cc(-c3ccccc3)n(C)n2)C1 (centres undefined)	-3.0	1.9	-6.7	nt	nt
COc1ccc(/C=C2\CCC(C3CCCC3)C2=O)cc1Cn1cccn1 (centres undefined)	0.2	-13.6	-12.1	67.6*	65.3*
CCc1cccc(C)c1NC(=O)CCCSc1nc2ccccc2s1	-0.7	-27.4	-6.4	64.8*	57.4*
CCN(Cc1ccccc1)C(=O)C1CCN(c2ncnc3c2nc2n3CCCCC2)CC1	4.3	-5.8	-3.6	45.2*	52.7*
O=C1/C(=C/c2ccc(O)c(O)c2)SC(=S)N1Nc1ccccc1	5.4	-32.8	-25.3	6.9	nt
Cc1sc2nc(C3CC3)nc(SCC(=O)N3CC(=O)Nc4ccccc43)c2c1C	2.5	-151.9	4.4	68.8*	76.6*
Cc1ccc(S(=O)(=O)Nc2nc(-c3ccccc3)cs2)cc1	-0.8	-4.1	15.5	1.8	nt
COc1ccc(-c2ccc(C#N)c(SCC(=O)Nc3sc4c(c3C#N)CCC4)n2)cc1OC	4.4	1.1	1.9	72.5*	-4.2	ATG4B conf=83.8*
COc1cccc(NC(=O)CN(C)CC(=O)Nc2ccc(C)c(S(=O)(=O)N3CCOCC3)c2)c1	1.1	-1.0	-0.9	-6.0	nt
Cc1ccc(C(c2cc(Cl)c3cccnc3c2O)N2CCN(C)CC2)cc1 (centres undefined)	3.3	13.7	-2.2	-5.0	nt
O=c1ncccn1C1OC(CO)C(O)C1O (centres undefined)	1.7	1.2	1.9	nt	nt
CN1C(=O)C(N=Nc2ccccc2C(=O)O)N(C)C1=S (centres undefined)	0.5	-115.6	-14.4	41.4*	40.4	ATG4B conf=69.7*
CCc1ccccc1NC(=O)c1ccc(NCCc2ccccc2)c([N+](=O)[O-])c1	-0.5	-9.7	-8.6	42.5*	34.9
Cc1cc(C)c(N2C(=O)CC(Sc3ccccc3N)C2=O)c(C)c1 (centres undefined)	0.9	2.7	-0.5	nt	nt
NC(=O)c1ccc(Oc2ccc3c(c2)CCC3)c([N+](=O)[O-])c1	1.1	-29.1	-21.0	80.2*	85.4*
Oc1c(Br)cc(Br)cc1/C=N/n1c(-c2ccccc2)n[nH]c1=S	2.4	19.8	9.8	41.6*	8.7	ATG4B conf=45.3*
COc1ccncc1-c1csc(C(O)c2ccccc2)n1 (centres undefined)	-1.7	-3.2	1.3	nt	nt
Cc1ccc(N2C(=O)CN(Cc3cccs3)C2=S)cc1C	0.8	-2.4	0.1	58.1*	78.4*
